Reference: PubChem BioAssay AID1851 (National Center for Advancing Translational Sciences (NCATS), 2009)
The whole screen tested about 16,000 compounds, of which about 2,600 (16%) were called active. About 20% were inconclusive and are not listed. Calls follow the shape of the dose curve; as a rule, active = well fitted curve in the direction sought with a large enough effect; inconclusive = small, poorly fitted or top-dose-only effect, or effect the other way; inactive = no such curve, though single readings can be large or run the other way. The list is a sample of the results.

molecular target: Cytochrome P450 2D6 (Homo sapiens) (UniProt P10635); experiment: Cytochrome panel assay with activity outcomes; details: recombinant CYP, pro-luciferin dealkylation, luminescence, p450-cyp2d6; series mostly up to 57.1 µM; activity, negative = inhibition: at the top concentration
Sequence (P10635 whole entry, looked up): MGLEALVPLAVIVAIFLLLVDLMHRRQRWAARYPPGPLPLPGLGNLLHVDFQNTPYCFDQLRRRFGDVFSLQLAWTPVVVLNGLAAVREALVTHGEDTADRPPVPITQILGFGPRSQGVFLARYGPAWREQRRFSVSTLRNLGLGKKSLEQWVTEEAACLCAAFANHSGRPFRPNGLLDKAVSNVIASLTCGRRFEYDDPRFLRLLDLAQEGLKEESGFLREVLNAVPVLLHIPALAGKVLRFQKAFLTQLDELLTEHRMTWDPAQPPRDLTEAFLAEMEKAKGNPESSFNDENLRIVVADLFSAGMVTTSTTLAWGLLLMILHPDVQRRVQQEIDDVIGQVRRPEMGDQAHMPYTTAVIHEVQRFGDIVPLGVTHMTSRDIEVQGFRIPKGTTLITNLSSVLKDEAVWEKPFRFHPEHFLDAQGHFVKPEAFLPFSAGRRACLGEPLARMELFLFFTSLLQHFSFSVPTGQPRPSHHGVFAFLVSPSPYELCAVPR
% is scaled to controls: 0 for no effect and ±100 for the full control effect.

activity, negative = inhibition, inactive:
CCc1ccc2c(c1)cc(CN(C(=S)Nc1cccc(C)c1)C1CC1)c1nnnn12 -0.638%
CSCCC(NC=C1C(=O)OC(C)(C)OC1=O)C(=O)O (stereo unspecified) -5.1%
N#CCCn1c(=O)c(CCc2ccccc2)nc2cnc(Oc3cccc(Cl)c3)nc21 1.73%
O=c1cc(CSc2ccccc2)[nH]c(=S)[nH]1 -1.57%
COc1ncc2nc(-c3ccccc3)c(=O)n(C)c2n1 -1.94%
O=C(CN1C(=O)C2C3C=CC(C3)C2C1=O)Nc1ccc2c(c1)OCCO2 (stereo unspecified) -6.26%
COCCn1c(=O)c(C)nc2cnc(Oc3cccc(Cl)c3)nc21 5.44%
Fc1ccc(-c2cn3cc(C(F)(F)F)cc(Cl)c3n2)cc1 -24.8%
CSc1nnc(-c2sccc2OCc2ccccc2)n1C -13.6%
Cc1ccccc1S(=O)(=O)c1c(C)cc(-c2ccccc2)[nH]c1=O -6.01%
O=C(N/N=C/c1ccco1)c1ccc(Br)o1 13.5%
Oc1oc(-c2ccccc2)nc1C=Nc1ccccc1 4.46%
COC(=O)c1ccccc1NC(=O)C(CCS(C)(=O)=O)NC(C)=O (stereo unspecified) 4.08%
COc1cccc(NC(=S)NNC(=O)C(C)n2nc(C)c([N+](=O)[O-])c2C)c1 (stereo unspecified) -12.1%
O=S(=O)(c1ccccc1)N1CCC[C@@]2(CCN(c3ccccc3)C2)C1 -10.2%
C=CC[C@@H]1C=C[C@H](O/N=C(\C)CCN2CCc3nc(-c4ccccc4)c(-c4ccccc4)cc3C2)[C@H](CO)O1 0.49% [at 11.4 µM]
COc1ccc(-c2cc(C(F)(F)F)nc(N3CCOCC3)n2)cc1OC -9.69%
COC(=O)[C@H]1C[C@@H]1[C@H](NC(=O)c1cc(C)on1)c1ccccc1 -6.31%
Cc1nc(CN2CCCCC2)c(O)c(=O)[nH]1 -19.7% [at 11.4 µM]
Cc1ccc(C(=O)c2cn(-c3ccc(F)c(Cl)c3)nn2)cc1 6.95%
CC(C)(C)N1C(=O)[C@H]2[C@@H]3[C@H](O)[C@H](O)CC(=O)[C@H]3CC[C@H]2C1=O 7.18% [at 11.4 µM]
CC(C)=CCC/C(C)=C/CO/N=C1/C[C@@H](O)[C@@H](O)[C@@H]2[C@@H]3C(=O)N(C(C)(C)C)C(=O)[C@H]3CC[C@@H]12 6.78% [at 11.4 µM]
N[C@@H](C(=O)O)c1ccc(C(=O)O)c(O)c1 1.24%
CC(C)C(=O)C(C)(C)CCc1ccccn1 8.85% [at 11.4 µM]
Cc1cccc(C(=O)O/N=C(\N)c2cccc([N+](=O)[O-])c2)c1 1.21%
Oc1ccc([C@@H]2CNCc3sccc32)cc1O -12.1%
CCOC(=O)N1CCN(S(=O)(=O)c2ccc3[nH]cc(C(=O)O)c(=O)c3c2)CC1 1.73%
C[C@@H]1C(=O)N(C)C(=O)c2nc[nH]c21 7.62%
Cc1cccc(Sc2c([N+](=O)[O-])ncn2C)n1 28.4%
CC(C)=CCC/C(C)=C/CO/N=C1/C[C@@H](O)[C@@H](O)[C@@H]2[C@@H]3C(=O)N(Cc4ccccc4)C(=O)[C@H]3CC[C@@H]12 15% [at 11.4 µM]
CC(C)=CCC/C(C)=C/CO/N=C1/C[C@@H](O)[C@@H](O)[C@@H]2[C@@H]3C(=O)N(Cc4ccc5c(c4)OCO5)C(=O)[C@H]3CC[C@@H]12 -7.94% [at 11.4 µM]
CCc1cc2c(=O)c(-c3cnn(-c4ccccc4)c3)coc2c(CN2CCOCC2)c1O -19.9%
Cc1ccc(CONC(=O)/N=C/N(C)C)cc1 -0.0637%
O=C(O)C1CCCN1C(=O)OCc1ccccc1 (stereo unspecified) -3.43%
Cc1nc2cnc(N3CCNCC3)nc2n(-c2ccccc2)c1=O -1.85%
O=c1c(-c2ccccc2)nc2cnc(N3CCOCC3)nc2n1CCc1ccccc1 -5%
CC(C)CN(CC(C)C)C1=N/C(=C\c2ccco2)C(=O)N1c1ccccc1 7.31%

AC50, active:
OCCNCCCOc1cccc(Cl)c1Cl 0.158 µM
Cn1cc([N+](=O)[O-])c(C(=O)Nc2cc(Oc3cccnc3)cc([N+](=O)[O-])c2)n1 12.6 µM
N/N=C1/c2ccccc2N[C@H]1OC(=O)Nc1ccccc1 3.16 µM
CC(C)CC(C(=O)NCC1CCCO1)N(C(=O)Cn1nnc(-c2ccc(F)cc2)n1)c1ccccc1F (stereo unspecified) 20 µM
Cc1cc(Br)ccc1NCc1ccccn1 15.8 µM
CN(C)c1ccc(-c2cc(-n3ccnc3)ncn2)cc1 7.94 µM
O=C1C=C(NCCc2cc(Br)c(O)c(Br)c2)C(=O)c2ncccc21 1.58 µM
COc1ccc2[nH]cc(CCNc3ccnc(-c4ccc5c(c4)OCO5)n3)c2c1 7.94 µM
Cc1ccc(S(=O)(=O)N2CCN(C(=O)c3ccccc3)C2C(C)C)cc1 (stereo unspecified) 14.1 µM
